The text below walks through data of ChEMBL document CHEMBL1201862, “PubChem BioAssay data set” (2004).

Out of some 56,000 […] screened, about 2,300 (4.1%) were called active. No stated cut-off is given here; in the data, active = GI50 up to about 1.1 µM and inactive = higher. Not all results are given here. Measured potencies and affinities stand elsewhere.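 Test compounds were applied to cells in 96-well plates for 48 hours at 5 doses. At the GI50, growth is halved.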

This assay has as its system TK-10. Nature of the assay: NCI tumour cell line growth inhibition, 48 h.
Substance “[Bis(aminomethyl)ethylmethylsilane]tetrachloroplatinum(IV), CHEMBL2146192” showed a GI50 of 13.1 µM.

The substance “[Bis(aminomethyl)tetramethylenesilane]dichloropaltinum(II), CHEMBL2146205” came in with a GI50 of 32.2 µM.

“[Bis(aminomethyl)dimethylsilane]tetrachloroplatinum(IV), CHEMBL2146190”: the GI50 stood at 9.48 µM.

“[Bis(aminomethyl)diethylsilane]tetrachloroplatinum(IV), CHEMBL2146203” gave a GI50 of 13.4 µM.

“mu-(1,7-nanodiamine-N,N')bis-(cis-aminedichloroplatimum (II)), CHEMBL2146215” returned a GI50 of 62.8 µM.

“[Bis(aminomethyl)pentamethylenesilane]tetrachloropaltinum(IV), CHEMBL2146204” had a GI50 of 17.1 µM.

Regarding “[Bis(aminomethyl)dimethylsilane]dichloroplatinum (II), CHEMBL2146201”, the GI50 was found to be 24.6 µM.

“cis-Bis[[(trimethylsilyl)methyl]amino]tetrachloroplatinum(IV), CHEMBL2146191” yielded a GI50 of 13.2 µM.

Substance CISPLATIN, CHEMBL11359 displayed a GI50 of 6.64 µM.

Turning to “[Bis(aminomethyl)tetramethylenesilane]tetrachloropaltinum(IV), CHEMBL2146189”, the GI50 is 9.91 µM.

“[Bis(aminomethyl)pentamethylenesilane]dichloropaltinum(II), CHEMBL2146202” registered a GI50 of 12.7 µM.
